From PubChem BioAssay (NCI)
The panel holds about 83,000 compounds, 20% with a hit somewhere; the sample as a whole holds those more often.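 Step 1: grow cells in 96-well plates. Step 2: add test compound at a single concentration. Step 3: incubate 48 h. Step 4: record percent growth.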 The source made the active and inactive calls. How the source made its calls: active means growth percent below 10; inactive means the rest.

system: MDA-MB-468 breast; assay: NCI-60 one-dose screen, 48 h (100 = growth as untreated, 0 = no growth, -100 = all killed); conditions: 10 µM unless noted

SMILES | growth
O=C(CC1(O)C(=O)Nc2ccc(Br)cc21)c1ccc(C(=O)NCC2CCC3(CC2)OOC2(CCCCC2)OO3)cc1 (centres undefined) | 48.7% (inactive)
COc1ccc(Nc2ccnc3cc(Cl)ccc23)cc1CN(CCCl)CCCl | -58.6% (active)
Cc1cc(CCl)c(C)cc1CCl | -59.9% (active)
[Cl][Hg][c]1cc[c]([Hg][Cl])o1 | -0.231% (active)
